Records with an inconclusive call do not appear. A structure can be active in one record and inactive in another. The source made the active and inactive calls. Rule for the calls, unless noted: active = hit-call score of the fitted dose curve at least 0.9, where 1 is the maximum; inactive = score below 0.9.
What was measured:
[1] = ATG_PBREM_CIS: Attagene CIS-FACTORIAL HepG2 Assay for human Phenobarbital-responsive Enhancer Module (PBREM) (AID 2282955); conditions: HepG2 PBREM cis-reporter, Attagene multiplexed transcription; actives raise or lower the signal
In short: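 Endogenous transcription factors in human liver HepG2 cells drive a PBREM cis-element reporter, whose transcript level after 24 h treatment is quantified by RT-PCR with capillary electrophoresis; activity fitted in both directions against DMSO.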

[2] = biological target: Paired box protein Pax-6 (Homo sapiens) (UniProt P26367); test: ATG_Pax6_CIS: Attagene CIS-FACTORIAL HepG2 Assay for human Paired Box 6 (PAX6) (AID 2282956); conditions: HepG2 CIS-FACTORIAL PAX6 reporter transcription, RNA readout; actives raise or lower the signal
Chain of Paired box protein Pax-6 (Homo sapiens) (P26367 whole entry, looked up): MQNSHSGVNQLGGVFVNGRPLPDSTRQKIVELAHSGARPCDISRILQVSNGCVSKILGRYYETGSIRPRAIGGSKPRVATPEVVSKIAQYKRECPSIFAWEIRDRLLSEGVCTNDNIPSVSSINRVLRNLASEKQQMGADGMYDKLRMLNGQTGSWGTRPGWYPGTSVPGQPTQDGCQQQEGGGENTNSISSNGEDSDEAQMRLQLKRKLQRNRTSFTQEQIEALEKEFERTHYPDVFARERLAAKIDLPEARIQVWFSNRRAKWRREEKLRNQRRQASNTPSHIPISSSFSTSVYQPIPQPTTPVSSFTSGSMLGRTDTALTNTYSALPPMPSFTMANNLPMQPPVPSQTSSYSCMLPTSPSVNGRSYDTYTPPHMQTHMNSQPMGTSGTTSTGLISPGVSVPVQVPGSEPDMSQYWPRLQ
In short: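 Fluorescent RT-PCR products separated by capillary electrophoresis report PAX6-linked promoter mRNA in HepG2 cells 24 h post-dose. Curves fitted bidirectionally, DMSO as negative control.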

[3] = ATG_PXRE_CIS: Attagene CIS-FACTORIAL HepG2 Assay for human Pregnane X Receptor Element (PXRE) (AID 2282957); conditions: HepG2 Attagene CIS-FACTORIAL PXRE reporter, mRNA; actives raise or lower the signal
In short: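 Endogenous transcription factor activity in HepG2 was gauged through induction of reporter mRNA driven by a cis-regulating promoter element, sampled 24 h post-treatment. Activity was fitted in both directions against DMSO negative control.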

[4] = ATG_PPRE_CIS: Attagene CIS-FACTORIAL HepG2 Assay for human Peroxisome Proliferator-activated Response Element (PPRE) (AID 2282958); conditions: HepG2 PPRE cis-element reporter, Attagene transcription factor profiling; actives raise or lower the signal
In short: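 HepG2, transient MRTU transfection (cis promoter elements, endogenous TFs). 24 h dosing. RNA → oligo(dT) RT → PCR → 6-FAM primer extension → HpaI digest → CE. Bidirectional fit vs DMSO.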

[5] = ATG_RORE_CIS: Attagene CIS-FACTORIAL HepG2 Assay for human RAR-related Orphan Receptor Element (RORE) (AID 2282959); conditions: HepG2 Attagene cis-factorial RORE reporter, mRNA; actives raise or lower the signal
In short: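 Transient MRTU transfection of human HepG2 liver cells (FuGene 6); 24 h compound exposure; TriZol RNA, oligo(dT) RT, PCR, FAM labeling, HpaI cut, CE fragment analysis. DMSO = negative control/baseline.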

[6] = ATG_Sox_CIS: Attagene CIS-FACTORIAL HepG2 Assay for human SRY-box transcription factor (SOX) (AID 2282960); conditions: HepG2 Attagene cis-factorial SOX reporter, mRNA; actives raise or lower the signal
In short: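 Endogenous factor activity in human liver HepG2 cells carrying transfected cis-regulated reporter units. RNA taken 24 h post-dose, reverse-transcribed, PCR-amplified and sized by capillary electrophoresis. Gain or loss of signal fitted relative to DMSO.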

[7] = biological target: Transcription factor Sp1 (Homo sapiens) (UniProt P08047); test: ATG_Sp1_CIS: Attagene CIS-FACTORIAL HepG2 Assay for human Specificity Protein 1 (Sp1) (AID 2282961); conditions: HepG2 Sp1 cis-reporter transcription, actives raise or lower the signal
Chain of Transcription factor Sp1 (Homo sapiens) (P08047 whole entry, looked up): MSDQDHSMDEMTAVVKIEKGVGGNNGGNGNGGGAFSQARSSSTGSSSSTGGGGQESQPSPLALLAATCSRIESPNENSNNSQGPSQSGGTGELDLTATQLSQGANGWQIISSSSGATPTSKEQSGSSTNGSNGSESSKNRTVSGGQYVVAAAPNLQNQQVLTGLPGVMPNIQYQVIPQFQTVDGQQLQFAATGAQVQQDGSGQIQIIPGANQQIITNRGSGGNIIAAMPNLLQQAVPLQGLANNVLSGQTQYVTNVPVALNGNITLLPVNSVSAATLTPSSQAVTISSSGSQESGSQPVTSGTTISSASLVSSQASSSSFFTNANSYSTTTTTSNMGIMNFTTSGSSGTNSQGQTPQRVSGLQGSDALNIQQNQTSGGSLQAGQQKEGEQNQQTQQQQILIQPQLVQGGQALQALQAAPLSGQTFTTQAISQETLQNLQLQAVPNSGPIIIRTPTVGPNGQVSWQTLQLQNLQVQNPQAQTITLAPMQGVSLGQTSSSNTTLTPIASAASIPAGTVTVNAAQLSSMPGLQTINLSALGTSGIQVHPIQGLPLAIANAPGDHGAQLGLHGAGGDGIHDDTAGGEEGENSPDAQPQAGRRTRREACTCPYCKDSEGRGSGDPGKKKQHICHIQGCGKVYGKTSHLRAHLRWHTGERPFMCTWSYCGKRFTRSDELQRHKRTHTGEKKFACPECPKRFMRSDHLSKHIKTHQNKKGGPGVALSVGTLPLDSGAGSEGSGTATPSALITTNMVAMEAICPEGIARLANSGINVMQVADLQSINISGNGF
In short: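 Transient MRTU-transfected HepG2, 24 h compound exposure. Total RNA → oligo(dT) RT → PCR of reporter → 6-FAM primer extension → HpaI digest → CE. Endpoint fitted both directions vs DMSO.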

[8] = ATG_SREBP_CIS: Attagene CIS-FACTORIAL HepG2 Assay for human Sterol Regulatory Element Binding (SREBP) (AID 2282962); conditions: HepG2 Attagene cis-factorial SREBP reporter, mRNA; actives raise or lower the signal
In short: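 Endogenous factor activity is measured in HepG2 through multiplexed reporter units under cis-element control. Following a 24 h incubation, reporter transcripts are reverse-transcribed, PCR-amplified and sized by capillary electrophoresis; activity is fitted in both directions relative to DMSO.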

[9] = biological target: Signal transducer and activator of transcription 3 (Homo sapiens) (UniProt P40763); test: ATG_STAT3_CIS: Attagene CIS-FACTORIAL HepG2 Assay for human Signal Transducer and Activator of Transcription 3 (STAT3) (AID 2282963); conditions: HepG2, Attagene cis-factorial STAT3 reporter transcription; actives raise or lower the signal
Chain of Signal transducer and activator of transcription 3 (Homo sapiens) (P40763 whole entry, looked up, the tested form may be a part): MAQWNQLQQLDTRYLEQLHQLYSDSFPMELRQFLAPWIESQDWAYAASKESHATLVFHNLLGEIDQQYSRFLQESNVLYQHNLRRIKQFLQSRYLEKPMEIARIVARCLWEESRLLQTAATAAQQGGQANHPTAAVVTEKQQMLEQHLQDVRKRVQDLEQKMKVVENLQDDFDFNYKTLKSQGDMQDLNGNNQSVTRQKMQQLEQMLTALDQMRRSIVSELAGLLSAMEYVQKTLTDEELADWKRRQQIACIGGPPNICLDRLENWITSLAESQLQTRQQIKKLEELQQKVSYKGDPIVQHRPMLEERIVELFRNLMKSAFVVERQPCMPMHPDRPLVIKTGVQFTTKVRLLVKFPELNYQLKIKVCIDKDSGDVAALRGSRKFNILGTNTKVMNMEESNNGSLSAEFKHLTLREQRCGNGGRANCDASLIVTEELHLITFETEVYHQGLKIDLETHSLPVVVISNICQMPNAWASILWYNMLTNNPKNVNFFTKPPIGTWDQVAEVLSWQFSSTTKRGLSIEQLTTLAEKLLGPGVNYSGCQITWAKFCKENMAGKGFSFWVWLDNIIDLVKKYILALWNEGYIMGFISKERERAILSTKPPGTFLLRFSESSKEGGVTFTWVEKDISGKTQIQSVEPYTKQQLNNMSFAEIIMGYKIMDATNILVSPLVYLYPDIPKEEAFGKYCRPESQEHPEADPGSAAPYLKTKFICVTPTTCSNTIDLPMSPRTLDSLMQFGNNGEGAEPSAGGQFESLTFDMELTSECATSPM
In short: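 Fluorescence intensity of 6-FAM-labelled reporter fragments, separated by capillary electrophoresis after RT-PCR, gave the signal. Cells were HepG2 transfected with cis-element reporter units and treated 24 h; fitting was bidirectional relative to DMSO.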

[10] = ATG_TA_CIS: Attagene CIS-FACTORIAL HepG2 Assay for human TA Basal Promoter (AID 2282964); conditions: HepG2 Attagene CIS-factorial TA basal promoter reporter; actives raise or lower the signal
In short: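 Fluorescence from labelled RT-PCR reporter fragments, separated by capillary electrophoresis, gives the signal. Cells: HepG2 transiently carrying multiple reporter units, 24 h chemical dosing. Gain or loss relative to DMSO.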

[11] = ATG_TCF_b_cat_CIS: Attagene CIS-FACTORIAL HepG2 Assay for human T-Cell-Factor with beta-catenin (TCF/b-cat) (AID 2282965); conditions: HepG2 TCF/beta-catenin cis-reporter transcription, actives raise or lower the signal
In short: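 Cells of the HepG2 line carry transiently transfected reporter units whose promoters respond to endogenous factors. Twenty-four hours post-dosing, reporter mRNA induction is measured by fluorescent RT-PCR and capillary electrophoresis, with DMSO as baseline.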

[12] = ATG_TAL_CIS: Attagene CIS-FACTORIAL HepG2 Assay for human TAL Basal Promoter (AID 2282966); conditions: HepG2 Attagene cis-factorial TAL promoter reporter; actives raise or lower the signal;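 note: background control endpoint measuring basal TAL promoter reporter mRNA not a specific factor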
In short: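 Endogenous transcription-factor activity is sensed in HepG2 cells through transfected cis-promoter reporter constructs. After 24 h dosing, reporter transcripts are quantified by RT-PCR and capillary electrophoresis. Gain or loss of signal is fitted relative to DMSO.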

[13] = ATG_TGFb_CIS: Attagene CIS-FACTORIAL HepG2 Assay for human Transforming Growth Factor (TGF) (AID 2282967); conditions: HepG2 Attagene CIS TGFb reporter, mRNA transcription; actives raise or lower the signal
In short: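 Bidirectional fitting relative to DMSO gave the endpoint. Underlying data: reporter mRNA from HepG2 cells carrying transiently transfected cis-regulated reporter constructs, harvested 24 h after dosing and analyzed by RT-PCR and capillary electrophoresis.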

[14] = ATG_VDRE_CIS: Attagene CIS-FACTORIAL HepG2 Assay for human Vitamin D Receptor Element (VDRE) (AID 2282968); conditions: HepG2 VDRE cis-reporter transcription, actives raise or lower the signal
In short: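 Compounds were applied for 24 h to HepG2 cells transfected with promoter-regulated reporter units. Total RNA was reverse-transcribed, and reporter amplicons were fluorescently labelled and sized by capillary electrophoresis.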

[15] = biological target: Nuclear receptor subfamily 1 group I member 3 (Homo sapiens) (UniProt Q14994); test: ATG_CAR_TRANS: Attagene TRANS-FACTORIAL HepG2 Assay for human Constitutive Androstane Receptor (CAR) (AID 2282969; active = hit-call score of the fitted dose curve at least 0.9, where 1 is the maximum;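 note: activators raise reporter mRNA above DMSO so AC50 marks induction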); conditions: HepG2 Attagene TRANS-FACTORIAL CAR reporter
Chain of Nuclear receptor subfamily 1 group I member 3 (Homo sapiens) (Q14994 whole entry, looked up, the tested form may be a part): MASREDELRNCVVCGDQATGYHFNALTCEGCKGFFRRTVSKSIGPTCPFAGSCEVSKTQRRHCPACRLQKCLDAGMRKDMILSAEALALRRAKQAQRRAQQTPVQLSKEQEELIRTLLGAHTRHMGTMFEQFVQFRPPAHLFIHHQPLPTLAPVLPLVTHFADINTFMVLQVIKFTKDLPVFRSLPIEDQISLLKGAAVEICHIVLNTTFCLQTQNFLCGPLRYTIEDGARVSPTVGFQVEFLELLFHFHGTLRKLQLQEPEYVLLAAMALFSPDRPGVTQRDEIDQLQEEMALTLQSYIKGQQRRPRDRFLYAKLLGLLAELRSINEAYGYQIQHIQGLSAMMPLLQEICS
In short: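 Transiently transfected HepG2, multiplex TRANS reporters (CAR-Gal4 chimera driving GAL4-UAS reporter). 24 h dosing. Readout: reporter transcript by RT-PCR + capillary electrophoresis, fluorescence intensity; positive direction vs DMSO.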

[16] = biological target: Estrogen receptor (Homo sapiens) (UniProt P03372); test: ATG_ERa_TRANS: Attagene TRANS-FACTORIAL HepG2 Assay for human Estrogen Receptor alpha (ERa) (AID 2282970; active = hit-call score of the fitted dose curve at least 0.9, where 1 is the maximum); conditions: HepG2 Attagene TRANS ERa GAL4 reporter, mRNA
Chain of Estrogen receptor (Homo sapiens) (P03372 whole entry, looked up, the tested form may be a part): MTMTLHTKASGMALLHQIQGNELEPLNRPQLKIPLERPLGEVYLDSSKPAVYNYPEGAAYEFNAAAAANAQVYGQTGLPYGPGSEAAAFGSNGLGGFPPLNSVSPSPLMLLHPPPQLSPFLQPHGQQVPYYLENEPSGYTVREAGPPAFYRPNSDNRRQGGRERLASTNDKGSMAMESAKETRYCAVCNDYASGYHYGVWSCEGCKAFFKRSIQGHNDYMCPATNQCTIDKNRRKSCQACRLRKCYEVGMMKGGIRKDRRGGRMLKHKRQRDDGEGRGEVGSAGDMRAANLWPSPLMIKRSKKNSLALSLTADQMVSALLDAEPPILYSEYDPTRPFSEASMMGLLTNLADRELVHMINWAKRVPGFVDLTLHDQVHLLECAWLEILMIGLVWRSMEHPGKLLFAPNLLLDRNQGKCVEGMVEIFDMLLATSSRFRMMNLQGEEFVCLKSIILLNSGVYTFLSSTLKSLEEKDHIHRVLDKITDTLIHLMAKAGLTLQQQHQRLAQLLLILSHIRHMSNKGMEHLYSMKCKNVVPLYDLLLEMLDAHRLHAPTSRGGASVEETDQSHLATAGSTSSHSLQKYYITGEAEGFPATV
In short: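 Transfected HepG2 cells carrying GAL4-UAS-driven reporter units were dosed for 24 hours. Total RNA was reverse-transcribed, reporter sequences PCR-amplified, FAM-labelled, HpaI-digested and resolved by capillary electrophoresis. Increases over DMSO control defined activity.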

[17] = biological target: X-box-binding protein 1 (Homo sapiens) (UniProt P17861); test: ATG_Xbp1_CIS: Attagene CIS-FACTORIAL HepG2 Assay for human X-box Binding Protein 1 (XBP1) (AID 2282972); conditions: HepG2 XBP1 cis-element reporter, Attagene multiplex; actives raise or lower the signal
Chain of X-box-binding protein 1 (Homo sapiens) (P17861 whole entry, looked up): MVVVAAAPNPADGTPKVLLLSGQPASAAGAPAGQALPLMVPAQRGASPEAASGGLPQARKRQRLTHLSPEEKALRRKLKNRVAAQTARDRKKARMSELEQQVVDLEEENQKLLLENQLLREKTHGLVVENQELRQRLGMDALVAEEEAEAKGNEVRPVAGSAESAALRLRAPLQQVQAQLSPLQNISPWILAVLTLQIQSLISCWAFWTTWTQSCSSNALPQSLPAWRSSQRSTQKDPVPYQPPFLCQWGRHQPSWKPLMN
In short: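 Multiplexed cis-reporter readout in transfected HepG2 liver cells. Exposure lasted 24 hours. Activity in either direction was fitted against DMSO as negative control and baseline.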

[18] = ATG_M_19_TRANS: Attagene TRANS-FACTORIAL HepG2 Assay for M19 Transcription Factor (Internal Marker) (AID 2282974; active = hit-call score of the fitted dose curve at least 0.9, where 1 is the maximum); conditions: HepG2 Attagene TRANS-FACTORIAL M19 internal marker reporter
In short: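 Fluorescence of 6-FAM-labelled reporter cDNA fragments, separated by capillary electrophoresis, served as the readout. These derived from HepG2 cells carrying transfected GAL4-UAS reporter units after 24 h dosing, with DMSO as negative control.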

[19] = biological target: Androgen receptor (Homo sapiens) (UniProt P10275); test: ATG_AR_TRANS: Attagene TRANS-FACTORIAL HepG2 Assay for human Androgen Receptor (AR) (AID 2282973; active = hit-call score of the fitted dose curve at least 0.9, where 1 is the maximum); conditions: HepG2 Attagene TRANS-FACTORIAL AR reporter transcription
Chain of Androgen receptor (Homo sapiens) (P10275 whole entry, looked up, the tested form may be a part): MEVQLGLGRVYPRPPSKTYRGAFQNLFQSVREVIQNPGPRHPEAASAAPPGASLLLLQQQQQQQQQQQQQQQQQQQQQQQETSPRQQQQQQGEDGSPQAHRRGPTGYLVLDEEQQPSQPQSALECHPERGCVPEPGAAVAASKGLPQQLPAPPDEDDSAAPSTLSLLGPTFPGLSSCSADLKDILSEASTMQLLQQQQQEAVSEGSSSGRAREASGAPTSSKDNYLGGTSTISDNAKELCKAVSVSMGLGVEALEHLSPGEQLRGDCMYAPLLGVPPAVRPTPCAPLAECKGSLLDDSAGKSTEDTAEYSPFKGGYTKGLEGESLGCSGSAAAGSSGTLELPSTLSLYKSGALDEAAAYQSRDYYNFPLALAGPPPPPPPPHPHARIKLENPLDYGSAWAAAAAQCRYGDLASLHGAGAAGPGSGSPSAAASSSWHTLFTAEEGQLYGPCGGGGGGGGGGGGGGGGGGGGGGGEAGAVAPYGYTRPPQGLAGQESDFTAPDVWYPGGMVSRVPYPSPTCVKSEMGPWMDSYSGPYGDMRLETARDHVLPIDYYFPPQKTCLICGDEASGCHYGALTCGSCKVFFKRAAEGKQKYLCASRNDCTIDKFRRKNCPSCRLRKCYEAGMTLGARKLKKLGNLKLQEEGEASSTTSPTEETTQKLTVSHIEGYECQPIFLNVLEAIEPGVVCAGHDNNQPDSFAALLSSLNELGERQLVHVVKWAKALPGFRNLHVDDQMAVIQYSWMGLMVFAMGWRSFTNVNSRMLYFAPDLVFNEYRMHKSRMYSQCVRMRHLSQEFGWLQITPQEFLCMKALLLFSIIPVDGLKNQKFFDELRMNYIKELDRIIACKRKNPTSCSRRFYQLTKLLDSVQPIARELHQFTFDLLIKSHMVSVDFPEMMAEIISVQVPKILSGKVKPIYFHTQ
In short: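 Transfected HepG2, 24 h treatment, chimeric NR-Gal4 driving GAL4-UAS reporters. mRNA induction by RT-PCR/capillary electrophoresis fluorescence; DMSO as negative control and baseline.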

[20] = biological target: Steroid hormone receptor ERR1 (Homo sapiens) (UniProt P11474); test: ATG_ERRa_TRANS: Attagene TRANS-FACTORIAL HepG2 Assay for human Estrogen-Related Receptor alpha (ERRa) (AID 2282971; active = hit-call score of the fitted dose curve at least 0.9, where 1 is the maximum); conditions: HepG2 Attagene TRANS reporter, ERRa transactivation
Chain of Steroid hormone receptor ERR1 (Homo sapiens) (P11474 whole entry, looked up, the tested form may be a part): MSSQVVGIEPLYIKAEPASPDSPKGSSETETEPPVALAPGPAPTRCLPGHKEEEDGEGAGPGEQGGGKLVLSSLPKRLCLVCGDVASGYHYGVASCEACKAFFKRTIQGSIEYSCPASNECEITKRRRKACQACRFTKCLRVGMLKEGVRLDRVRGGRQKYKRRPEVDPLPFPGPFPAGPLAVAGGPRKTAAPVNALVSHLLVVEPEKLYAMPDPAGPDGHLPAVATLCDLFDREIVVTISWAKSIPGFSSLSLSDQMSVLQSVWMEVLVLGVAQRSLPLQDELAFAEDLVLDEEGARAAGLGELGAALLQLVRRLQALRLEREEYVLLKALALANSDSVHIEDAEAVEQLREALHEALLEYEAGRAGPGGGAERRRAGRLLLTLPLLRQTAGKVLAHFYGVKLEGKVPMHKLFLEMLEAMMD
In short: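 HepG2 cells were transiently transfected with multiple GAL4-UAS reporter units, then dosed with compound for 24 h. Total RNA was reverse-transcribed, reporter cDNA PCR-amplified and fluorescently labelled, and fragments resolved by capillary electrophoresis; induction was compared with DMSO.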

Measured: AC50

CNC(=O)Oc1ccc(N(C)C)c(C)c1
active: [3] 38.3 µM
not listed: [19] | [20]
inactive: all other assays above

CCCCN(CC)C(=O)SCCC
active: [3] 25.9 µM | [16] 100 µM
not listed: [20]
inactive: all other assays above

O=P1(N(CCCl)CCCl)NCCCO1 (stereo not given)
active: [16] 17 µM
not listed: [15] | [18] | [19]
inactive: all other assays above

CC(C)(C)c1ccccc1OP(=O)(Oc1ccccc1)Oc1ccccc1
active: [3] 0.576 µM | [8] 11.8 µM | [16] 5.03 µM
not listed: [19]
inactive: all other assays above

Cc1ccc([N+](=O)[O-])cc1C
not listed: [15] | [19] | [20]
inactive: all other assays above

CCCCC(CC)COP(=O)(Oc1ccccc1)Oc1ccccc1 (stereo not given)
active: [2] 100 µM | [3] 0.516 µM | [4] 37.7 µM | [7] 126 µM | [8] 35.4 µM | [10] 55.3 µM | [14] 0.866 µM | [16] 1.16 µM | [17] 100 µM
not listed: [20]
inactive: all other assays above

CC(=O)c1ccc(-c2ccccc2)cc1
active: [3] 27.2 µM | [14] 32 µM | [16] 6.19 µM
not listed: [18] | [20]
inactive: all other assays above

O=NN1CCCC1
not listed: [19] | [20]
inactive: all other assays above

O=C(CBr)OCc1ccccc1
not listed: [19] | [20]
inactive: all other assays above

CC1(C)CN=C(NN=C(/C=C/c2ccc(C(F)(F)F)cc2)/C=C/c2ccc(C(F)(F)F)cc2)NC1
inactive: [1] | [2] | [5] | [14] | [15] | [17] | [18]
active: [3] 4.77 µM | [4] 3.92 µM | [6] 15.4 µM | [7] 16.6 µM | [8] 19.7 µM | [9] 20.2 µM | [10] 3.76 µM | [11] 19.4 µM | [12] 4.22 µM | [13] 11.1 µM | [16] 4.59 µM

Cc1ccc(N)cc1N
not listed: [15] | [18] | [19] | [20]
inactive: all other assays above

C=C(C)C(=O)OCC1CO1 (stereo not given)
not listed: [15] | [16] | [18] | [19] | [20]
inactive: all other assays above

CC(C)(C)N(NC(=O)c1ccc(Cl)cc1)C(=O)c1ccccc1
active: [3] 4.36 µM
not listed: [15] | [18] | [19] | [20]
inactive: all other assays above

Clc1ccc(Oc2ccccc2)cc1
active: [16] 41.7 µM
not listed: [18] | [20]
inactive: all other assays above

O=C(O)C(F)(OC(F)(F)C(F)(F)C(F)(F)F)C(F)(F)F (stereo not given)
inactive: [1] | [2] | [3] | [4] | [6] | [7] | [8] | [9] | [10] | [11] | [13] | [14] | [15] | [16] | [20] | [17] | [19] | [18]
active: [4] 74.8 µM
